In PubChem BioAssay AID1159580 (chemical genetic matrix, 2015):
Where “and” joins values, the source holds several entries; their conditions need not be identical. Equal values may be shown once. About 2,000 (36%) of roughly 5,500 compounds were called active. Another 18% or so got no clear call; they are omitted. Rule as the data show it: active = normalized growth mostly below about 0.91 (no sharp cut-off); inconclusive = no clear call, values can overlap the other calls; inactive = mostly above about 0.92. This is one part of the list.

Assay: chemical genetic growth profiling, strain panel (AID 1159580);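 also: tested at 20 µM; growth read once vehicle control cultures reached saturation at 30 °C; 1 = growth at the plate median or of vehicle wells; lower values mean less growth of the strain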
Details: S. cerevisiae deletion strains, growth OD

Measured: normalized growth

CCn1cc(C(=O)O)c(=O)c2cc(F)c(N3CCNC(C)C3)c(F)c21 (centres undefined)
inactive: locus YAL013W, strain DEP1, hits give low values 0.989 | locus YAL021C, strain ccr4, hits give low values 0.957 | locus YAL026C, strain drs2, hits give low values 0.974 | locus YAL030W, strain snc1, hits give low values 0.988 | locus YAL040C, strain CLN3, hits give low values 0.984 | locus YBL061C, strain skt5, hits give low values 0.962 | locus YBR009C, strain hhf1, hits give low values 1.01 | locus YBR021W, strain FUR4, hits give low values 0.982 | locus YBR023C, strain chs3, hits give low values 0.986 | locus YBR171W, strain sec66, hits give low values 0.975 | locus YBR229C, strain ROT2, hits give low values 1 | locus YBR231C, strain swc5, hits give low values 0.997 | locus YBR279W, strain paf1, hits give low values 0.975 | locus YCL011C, strain gbp2, hits give low values 0.971 | locus YCL016C, strain dcc1, hits give low values 0.958 | locus YCL029C, strain bik1, hits give low values 0.979 | locus YCL061C, strain MRC1 (second series), hits give low values 0.997 | locus YCL061C, strain MRC1, hits give low values 0.993 | locus YCL069W, strain vba3, hits give low values 0.975 | locus YCR088W, strain abp1, hits give low values 0.964 | locus YDL005C, strain med2, hits give low values 0.97 | locus YDL035C, strain GPR1, hits give low values 0.978 | locus YDL040C, strain nat1, hits give low values 0.981 | locus YDL074C, strain BRE1, hits give low values 1.02 | locus YDL101C, strain DUN1, hits give low values 0.995 | locus YDL134C, strain PPH21, hits give low values 0.985 | locus YDL185W, strain tfp1, hits give low values 0.963 | locus YDL192W, strain arf1, hits give low values 0.992 | locus YDR001C, strain nth1, hits give low values 0.974 | locus YDR069C, strain doa4, hits give low values 0.989 | locus YDR101C, strain arx1, hits give low values 0.988 | locus YDR137W, strain rgp1, hits give low values 0.949 | locus YDR150W, strain NUM1, hits give low values 0.996 | locus YDR159W, strain sac3, hits give low values 0.949 | locus YDR162C, strain NBP2, hits give low values 0.98 | locus YDR195W, strain ref2 0.997 | locus YDR297W, strain sur2, hits give low values 0.978 | locus YDR318W, strain mcm21, hits give low values 0.976 | locus YDR334W, strain swr1, hits give low values 0.975 | locus YDR335W, strain msn5, hits give low values 0.968 | locus YDR363W, strain ESC2, hits give low values 1.01 | locus YDR388W, hits give low values 0.995 | locus YDR392W, strain spt3, hits give low values 0.842 | locus YDR502C, strain sam2, hits give low values 0.986 | locus YEL003W, strain gim4, hits give low values 0.982 | locus YEL037C, strain rad23, hits give low values 0.974 | locus YEL061C, strain CIN8 (second series), hits give low values 0.975 | locus YEL061C, strain CIN8, hits give low values 1.01 | locus YER002W, strain NOP16, hits give low values 0.987 | locus YER015W, strain faa2, hits give low values 0.988 | locus YER016W, strain bim1, hits give low values 0.948 | locus YER110C, hits give low values 0.984 | locus YER111C, strain swi4, hits give low values 0.964 | locus YER155C, strain BEM2 (second series), hits give low values 0.945 | locus YER155C, strain BEM2, hits give low values 0.993 | locus YER167W, strain BCK2, hits give low values 0.971 | locus YFR010W, strain ubp6, hits give low values 1 | locus YGL078C, strain dbp3, hits give low values 0.988 | locus YGL086W, strain mad1, hits give low values 0.995 | locus YGL167C, strain pmr1, hits give low values 0.98 | locus YGL173C, strain kem1, hits give low values 0.993 | locus YGL227W, strain vid30, hits give low values 0.981 | locus YGL240W, strain doc1, hits give low values 1.01 | locus YGL248W, strain PDE1, hits give low values 1.01 | locus YGL253W, strain hxk2, hits give low values 0.98 | locus YGR078C, strain PAC10, hits give low values 1.04 and 1.02 | locus YGR135W, strain pre9, hits give low values 0.953 | locus YGR252W, strain gcn5, hits give low values 0.991 | locus YHR013C, strain ard1, hits give low values 0.984 | locus YHR027C, strain rpn1, hits give low values 1 | locus YHR030C, strain SLT2, hits give low values 0.988 and 1.03 | locus YHR079C, strain IRE1 (second series), hits give low values 0.985 | locus YHR079C, strain IRE1, hits give low values 1.06 | locus YHR094C, strain hxt1, hits give low values 0.993 | locus YHR129C, strain ARP1, hits give low values 0.991 | locus YHR142W, strain chs7, hits give low values 0.948 | locus YHR200W, strain rpn10, hits give low values 0.982 | locus YIL066C, strain RNR3, hits give low values 1.01 | locus YIL073C, strain SPO22, hits give low values 0.867 | locus YIL125W, strain kgd1, hits give low values 0.998 | locus YIR030C, strain dcg1, hits give low values 0.98 | locus YJL092W, strain hpr5, hits give low values 0.99 | locus YJL095W, strain BCK1 (second series), hits give low values 0.968 | locus YJL095W, strain BCK1, hits give low values 1.03 and 1.01 | locus YJL115W, strain asf1, hits give low values 0.967 | locus YJL129C, strain trk1, hits give low values 0.931 | locus YJL134W, strain LCB3, hits give low values 0.987 | locus YJL154C, strain vps35, hits give low values 0.967 | locus YJL164C, strain tpk1, hits give low values 0.975 | locus YJL166W, strain qcr8, hits give low values 0.998 | locus YJL168C, strain set2, hits give low values 0.999 | locus YJL187C, strain SWE1 (second series), hits give low values 1.02 | locus YJR043C, strain POL32, hits give low values 1.01 | locus YJR066W, strain TOR1, hits give low values 0.956
